Like-named read-outs stand apart in the source and are kept apart here. About 3,200 (25%) of roughly 13,000 compounds showed an effect of 50% or more. Some of the results follow.
Test system: P. falciparum stage V gametocytes
Set-up: BacTiter-Glo ATP luminescence viability of purified stage V gametocytes in 384-well plates, per cent inhibition versus DMSO
Settings: 48 h, 5 µM, inhibitor

| Structure (SMILES) | % Inhibition [%] | % Inhibition (% Inhibition) [%] |
| --- | --- | --- |
| O=C(c1ccc2ccccc2n1)N1CCCc2cc(Br)ccc21 [TCMDC-134838] | -4.614 | – |
| COc1ccc(S(=O)(=O)N2CCC3(CC2)OCC(=O)NC3c2ccc(Cl)c(Cl)c2)cc1 (stereo not drawn) [TCMDC-133797] | 8.685 | – |
| Cc1cccc2c(N=NC(=S)N(C)C)c(O)[nH]c12 [TCMDC-137626] | -58.93 | – |
| CN(C)c1ccc(CN2CCC(NC(=O)c3ccc(-c4cccc(C(F)(F)F)c4)s3)CC2)cc1 [TCMDC-134325] | -44.98 | – |
| CCOc1ccc2ccccc2c1CNCCCCCCNCc1c(OCC)ccc2ccccc12 [TCMDC-137791] | 117.2 | – |
| COc1ccc2nccc([C@@H](O)CN3CCC(NC(=O)c4ccc(-c5ccccc5)s4)CC3)c2c1 [TCMDC-141106] | 10.46 | – |
| CC(C)CNCc1ccc(-c2cccc(-c3nc4ccccc4[nH]3)c2)cc1 [TCMDC-132547] | 59.79 | – |
| CN(C)CCNCc1ccc(-c2ccc3c(Nc4ccc(Cl)cc4F)ccnc3c2)o1 [TCMDC-138391] | 96.42 | – |
| CCCCCCN1CCC(NCc2ccc(C(F)(F)F)cc2)CC1 [TCMDC-141669] | -50.38 | – |
| Cc1cccc(CN2CCCN(Cc3ccc(C(=O)Nc4ccc(Cl)cc4)cc3)CC2)c1 [TCMDC-136407] | 32.89 | – |
| Cc1cc(C)cc(OCC(O)CN(Cc2cc(Cl)cc(Cl)c2)C(=O)Nc2ccc(Cl)cc2)c1 (stereo not drawn) [TCMDC-141475] | 25.73 | – |
| Cc1cccc2nc(-c3ccc(-c4cccc(CNC5CCN(C)CC5)c4)s3)[nH]c12.O=C(O)C(F)(F)F [TCMDC-132736] | 105.5 | – |
| COC(=O)c1c(C#N)c(OC)cc(O)c1CSC[C@@H](CN1CCCCC1)Nc1nc(-c2ccc([N+](=O)[O-])cc2)cs1 [TCMDC-138652] | -4.34 | – |
| O=C1COc2ccc(CNC3CCC(O)(CCc4ccnc5cc6c(cc45)OCCO6)CC3)nc2N1 (stereo not drawn) [TCMDC-141941] | 32.09 | – |
| COc1ccc(C2CC(c3cccs3)=NN2C(=O)CNc2cccc(C#N)c2)cc1OC (stereo not drawn) [TCMDC-125050] | -31.46 | – |
| COc1ccc2nccc([C@@H](O)CN3CCC(NC(=O)C(c4cc5ccccc5o4)N4CCN(c5ccccc5)CC4)CC3)c2c1 (stereo partly drawn) [TCMDC-140989] | 28.59 | – |
| CC(NC(=O)c1cc(-c2ccccc2)nc2c1cnn2C(C)C)C1CC1 (stereo not drawn) [TCMDC-125054] | 5.318 | – |
| CC(C)(CNC(=O)C1CCN(CC2CCCCC2)CC1)c1nc(-c2ccc(Cl)c(O)c2)c(-c2ccncc2)[nH]1 [TCMDC-141147] | -93.22 | – |
| Cc1ccc(C(=O)Nc2ccc(F)cc2)cc1-c1nc(NC2CC(C)(C)NC(C)(C)C2)nc2c1ccc(=O)n2-c1c(F)cccc1F [TCMDC-135391] | 95.1 | – |
| Clc1ccc(CNc2nc(NCCc3cnc[nH]3)nc(Nc3ccc4c(c3)OCO4)n2)cc1 [TCMDC-139740] | 19.01 | – |
| CCC(CC(NCCCCNC(=O)c1ccc(NC(=O)c2ccc(Cl)cc2)cc1)c1ccccc1)c1ccccc1OC (stereo not drawn) [TCMDC-138580] | – | -0.1612 |
| Cc1cc(N2CCCC2)nc(Nc2ccc(NC(=O)CC(C)C)cc2)n1 [TCMDC-124715] | 12.42 | – |
| CC[C@H]1CN2CC[C@@H]1C[C@H]2[C@H](O)c1cc(-c2cccnc2)nc2ccc(OC)cc12 [TCMDC-141335] | -21.27 | – |

| Structure (SMILES) | % Inhibition [%] | % Inhibition (% Inhibition) [%] |
| --- | --- | --- |
| CN1CCC(N(Cc2ccc(N3CCN(Cc4c[nH]c5ccc(Cl)cc45)CC3)nc2)C2CC2)CC1 [TCMDC-125090] | 56.06 | – |
| COc1cc(Nc2nccc(N3CCC(NC(=O)Nc4cccc(C(C)=O)c4)C3)n2)cc(OC)c1OC (stereo not drawn) [TCMDC-133621] | -9.129 | – |
| O=C(CN1CCN(S(=O)(=O)C=Cc2ccccc2)CC1)Nc1cc(C(F)(F)F)ccc1Cl [TCMDC-124538] | -9.823 | – |
| N#Cc1cccc(C(=O)NC2CCN(CCCCCNC(=O)/C=C/c3ccc(Cl)c(Cl)c3)CC2)c1 [TCMDC-135841] | 88.37 | – |
| COc1ccc2nccc([C@@H](O)CN3CCC(NC(=O)/C(=C/c4ccccc4)c4ccc(-c5ccccc5)cc4)CC3)c2c1 [TCMDC-141115] | 0.831 | – |
| CC[C@H]1CN2CC[C@@H]1C[C@H]2[C@H](O)c1cc[n+]([O-])c2ccc(OC)cc12 [TCMDC-142004] | 8.307 | – |
| CCCc1cc2c3c(N)nc(N)nc3ccc2n1C(CC)CC [TCMDC-137312] | 13.64 | – |
| COc1cccc(C2CCN(CCCCNC(=O)c3ccc(NC(=O)c4ccc(Cl)cc4)cc3)CC2)c1 [TCMDC-138312] | 21.15 | – |
| COc1cc(-n2c(CN3CCCC3)nc3cc(-c4ccc(Cl)cc4)sc3c2=O)ccc1OCCN1CCCC1 [TCMDC-135298] | 36.8 | – |
| COc1cc(OC)c2c(C)cc(NCCCn3ccnc3)nc2c1 [TCMDC-125762] | 61.26 | – |
| CC(C)CCNCc1ccc(OCc2cccc(C(=O)Nc3ccccc3)c2)c(I)c1 [TCMDC-137174] | 28.8 | – |
| O=C(COc1ccccc1)NC1CCN(c2ccnc3cc(Cl)ccc23)C1 (stereo not drawn) [TCMDC-133669] | -12.2 | – |
| COc1ccccc1CCNc1ncc(F)c(N[C@@H](Cc2ccccc2)C(=O)NCCc2ccccc2)n1 [TCMDC-134948] | 4.371 | – |
| COc1ccc(Nc2nccc(NCC(O)c3ccc(C(F)(F)F)cc3)n2)cc1 (stereo not drawn) [TCMDC-136595] | -79.42 | – |
| C#CCCC(=O)Nc1cccc(-c2cccc(-c3nc4ccc(C(F)(F)F)cc4[nH]3)c2)c1 [TCMDC-136856] | 5.566 | – |
| CCCCN=C(N)Nc1ccc(OCCCOc2ccc(NC(N)=NCCCC)cc2)cc1 [TCMDC-137616] | 55.77 | – |
| CCOC(=O)c1ccc(-n2c(C)cc(C=C3SC(=Nc4ccccc4)N(C4CCCC4)C3=O)c2C)cc1 [TCMDC-125697] | -3.505 | – |
| CC(C)Cc1nc(N)nc(N)c1-c1ccc(Cl)cc1 [TCMDC-137932] | 19.17 | – |
| CC(C)c1ccc(CN2CCC(NC(=O)c3ccc(-c4ccccc4F)s3)CC2)cc1 [TCMDC-134345] | -26.31 | – |
| Cc1c(CC(=O)NCCC2CCN(CCCCCNC(=O)/C=C/c3ccc(Cl)c(Cl)c3)CC2)sc2ccc(Cl)cc12 [TCMDC-140008] | 19.89 | – |
| COc1cc2c(cc1OC)C(C)(C)CN1Cc3c(c(CO)c(OC)c(OC)c3OC)CC21 (stereo not drawn) [TCMDC-137250] | -48.53 | – |
| CCc1c[nH]c2c(N3CCCS3(=O)=O)cc(C(=O)N[C@@H](Cc3ccccc3)[C@H](O)CNC(C)(C)c3cccc(C(F)(F)F)c3)cc12 [TCMDC-135172] | 20.21 | – |
